# In PubChem BioAssay AID1789 (The Scripps Research Institute Molecular Screening Center, 2009):
# Where “and” joins values, the source holds several entries; their conditions need not be identical. Equal values may be shown once. Hit rate of the full screen: of about 290,000 compounds, about 2,700 (0.93%) were called active.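 The calls were made as follows: active = inhibition above the screen-wide mean plus 3 SD, computed separately per campaign (cut at about 16% in these data); inactive = the rest.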 Only a selection was taken, and actives are over-represented in it overall.
# System: Heat shock protein HSP 90 (rabbit reticulocyte lysate; luciferase refolding)
# Assay: HSP90 inhibitors, primary screen, cell lysate, luminescence (AID 1789);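 also: 0% = DMSO wells and 100% = 60 µM geldanamycin wells; inhibitors lower the luminescence because luciferase stays unfolded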
# Conditions: 3 h, at 5.6 µM, hits give high values
row,SMILES,inhibition
1,COc1ccc2[nH]c(=O)c(CN(Cc3cccnc3)S(=O)(=O)c3ccccc3F)cc2c1,1.17% (inactive)
2,CC1(c2ccccc2)CC(C)(C)N(C(=O)c2cc([N+](=O)[O-])cc([N+](=O)[O-])c2)c2ccccc21 (stereo unspecified),-2.72% (inactive)
3,O=C(CSc1cccc[n+]1[O-])c1ccc(-c2ccccc2)cc1,-3.2% (inactive)
4,O=C(Oc1cccc(O)c1)C1CCCCC1,2.03% (inactive)
5,CC(C)C[C@H](NC(=O)N1CC(=O)Nc2ccccc21)C(=O)N[C@H](Cc1ccccc1)C(=O)O,-4.11% (inactive)
6,Cc1nc(NC(=O)c2cccc(Cl)c2)sc1-c1csc(Nc2cccc(Cl)c2)n1,67.3% (active)
7,CCOC(=O)C1=C(c2ccc(OC)cc2)C(=O)c2ccccc2C1=O,87.2% (active)
8,CCCCNC(=O)C(=O)c1ccccc1NC(C)=O,4.09% (inactive)
9,CC(=O)Nc1ccc(-c2nc3ccccc3o2)cc1,2.88% (inactive)
10,COc1ccc(/C=N/Nc2ccccc2C(=O)O)cc1,24.7% (active)
11,COc1ccc(Sc2nc(-c3ccccc3)ncc2OC)cc1,-2.08% (inactive)
12,O=c1oc(-c2ccccc2NS(=O)(=O)c2ccc(Cl)cc2)nc2ccccc12,0.82% (inactive)
13,Cc1ccsc1C(=O)OCC(=O)c1cc(C)n(CC2CCCO2)c1C (stereo unspecified),82.5% (active)
14,Cc1nnc(SCC(=O)N2c3ccccc3C(C)(c3ccc(Cl)cc3)CC2(C)C)s1 (stereo unspecified),58.2% (active)
15,C/C(=N\NC(=O)Cc1ccc(Cl)cc1)c1ccccn1,1.95% (inactive)
16,CCOC(=O)c1cnc(SC)nc1Sc1ccc(Cl)cc1Cl,-1.52% (inactive)
17,O=C(Nc1ccc(Cl)cc1)c1cccc(OC(=S)N2CCOCC2)c1,-7.8% (inactive)
18,COc1cccc(NC(=O)C/C(C)=N/NC(=O)C2CCCCC2)c1,-2.92% (inactive)
19,Cc1ccc2c(=O)cc(C(=O)NCCc3ccc(S(N)(=O)=O)cc3)oc2c1C,0.5% (inactive)
20,O=C(Nc1ccccc1F)c1ccc2c(c1)OCO2,4.08% (inactive)
21,Cc1nn(CC(=O)Nc2ccc(F)cc2)c(=O)c2ccccc12,31.8% (active)
22,Clc1ccc(-c2ncc3ccccn23)c(Cl)c1,4.35% (inactive)
23,COc1ccc(Cl)cc1NC(=O)CN1CCN(C(=O)N2CCOCC2)CC1,-1.78% (inactive)
24,Cc1ccc2c(cnn2C(=O)CCC(=O)NC2CCCC2)c1,-3.9% (inactive)

row,SMILES,inhibition
1,COc1cc2c(C(=O)O)c(C)n(C)c2c2ccccc12,1.04% (inactive)
2,COCc1cc(=O)[nH]c(-c2ccc(C(F)(F)F)cc2)n1,-1.15% (inactive)
3,Oc1c(Cl)cc(Cl)cc1/C=N/c1ncn[nH]1,-0.17% (inactive)
4,Cc1ccc(-c2nnc(-c3ccc(NC(=O)c4cccs4)cc3)o2)cc1,-1.94% (inactive)
5,Cc1ccc(NC(=O)C(CC(=O)O)C2CCCO2)c(C)c1 (stereo unspecified),-2.07% (inactive)
6,Cc1sc2nc(COC(=O)C(NC(=O)c3ccc(Cl)cc3Cl)C(C)C)[nH]c(=O)c2c1C (stereo unspecified),-3.91% (inactive)
7,CN(Cc1ccccc1)C(=O)C(=O)c1cn(CC(=O)N2CCCC2)c2ccccc12,-3.8% (inactive)
8,Cc1cc(NC(=O)c2ccccc2C)no1,1.41% (inactive)
9,COc1ccc(/C=N/NC(=O)c2ccc3c(c2)OCCO3)c(OC)c1,2.94% (inactive)
10,C=CCCC(=O)Nc1nc(C)c(-c2csc(Nc3ccc(Cl)cc3)n2)s1,6.06% (inactive)
11,COc1cc2c(cc1OC)C(c1ccccc1Br)NC(=O)C2 (stereo unspecified),-0.82% (inactive)
12,Cc1ccc(-c2cn3cc([N+](=O)[O-])ccc3n2)cc1,26.2% (active)
13,COCc1cc(=O)[nH]c2cc(NC(=O)C(F)(F)F)c(C)cc12,43.6% (active)
14,Oc1c(C=Nc2cccc3nsnc23)ccc2ccccc12,36.7% (active)
15,Cc1cccc(C(=O)NCCCN(C)CCCNC(=O)c2cccc(C)c2)c1,-1.31% (inactive)
16,CCCCCCC(=O)Nc1nc(C)c(-c2csc(Nc3cccc(OC)c3)n2)s1,0.02% (inactive)
17,O=C(NCCc1ccc(Cl)cc1Cl)c1cc([N+](=O)[O-])c[nH]c1=O,-4.08% (inactive)
18,CC(C)CNC(=O)/C=C/C(=O)O,0.58% (inactive) and -0.1% (inactive)
19,O=C(c1ccncc1)c1ccc([N+](=O)[O-])cc1,1.75% (inactive)
20,COc1ccc(NC(=O)CSc2nc(C)cs2)cc1,-1.43% (inactive)
21,CCOC(=O)c1c(C)[nH]c2c1-c1ccccc1C(=O)C2=O,-1.61% (inactive)
22,O=C(Cc1ccccc1)Nc1ccc(C(=O)Nc2ccccc2C(=O)O)cc1,2.96% (inactive)
23,CCCCN(C)CCNC(=O)C1CCCN(S(=O)(=O)c2cccc3nsnc23)C1 (stereo unspecified),-6.58% (inactive)
24,CCOc1c(Br)cc(/C=C2\C(=O)N(CCC#N)N=C2C)cc1OC,32.1% (active)

row,SMILES,inhibition
1,O=C(Oc1ccc(-c2nc(-c3ccccn3)no2)cc1)c1ccccc1,3.06% (inactive)
2,O=c1c2ccccc2nc(N/N=C/c2ccccc2)n1O,-0.57% (inactive)
3,CCCCNC(=O)Nc1c(C)cc(SC#N)cc1C,36.7% (active)
4,COc1cc(SC)ccc1C(=O)NCCOc1ccccc1Cl,3.08% (inactive)
5,O=C(CSC(=S)N1CCOCC1)c1cc(Br)cc(Br)c1O,-0.31% (inactive)
6,COc1ccc(C(C)NC(=O)C2CCCC2)cc1 (stereo unspecified),-1.94% (inactive)
7,Cc1ccc(NC(=O)C2CCCN2C(=O)OCc2ccccc2)cc1C (stereo unspecified),-2.49% (inactive)
8,CCC(C)(C)n1nnnc1C(c1ccc(OC)c(OC)c1)N1CCN(C(=O)c2ccco2)CC1 (stereo unspecified),-0.49% (inactive)
9,O=C(NCCc1ccccn1)c1ccc(COc2ccccc2)o1,9% (inactive)
10,Cc1cccc(NC(=O)c2ccc(COc3ccccc3[N+](=O)[O-])o2)n1,-1.06% (inactive)
11,Cc1nc2ccc(C(=O)O)cc2[nH]1,31.3% (active)
12,CCOC(=O)C1=C(CCc2ccccc2)NC(=O)NC1c1ccc2ccccc2c1 (stereo unspecified),2.66% (inactive)
13,O=S(=O)(Nc1ccccc1Cl)c1cccc2nsnc12,-0.91% (inactive)
14,Cc1ccc2[nH]c3c(=O)n(CC(=O)NCCc4ccc(Cl)cc4)ncc3c2c1,-1.14% (inactive)
15,COc1ccc(/C=N/OCC(=O)N(Cc2ccccc2)c2ccccc2C(=O)O)cc1,-2.76% (inactive)
16,COc1ccc(-n2nc(C(=O)NCC(=O)Nc3cccc(C)n3)c3ccccc3c2=O)cc1,0.84% (inactive)
17,Oc1ccc(N=Nc2nccs2)c(O)c1,0.13% (inactive)
18,COc1cc(CNC2CCCC2)c(Br)cc1OCc1ccccc1,-1.4% (inactive)
19,Cc1cc(=O)oc2cc(OCC(=O)N3CCN(c4ccc(F)cc4)CC3)c(Cl)cc12,0.58% (inactive)
20,Cc1ccc(C(=O)Nc2ccc(C)c(S(=O)(=O)N(C)C)c2)s1,0.01% (inactive)
21,Cc1cc(C(=O)Cn2cnc3cc([N+](=O)[O-])ccc3c2=O)c(C)n1CC1CCCO1 (stereo unspecified),-6.94% (inactive)
22,Cc1cccc(NC(=O)c2cccc(C(=O)Nc3cccc(C)c3C)n2)c1C,-2.8% (inactive)
23,O=C(Cc1ccccc1)NNS(=O)(=O)c1ccc([N+](=O)[O-])cc1,-2.29% (inactive)
24,CCC(=O)Nc1nc(C)c(C(=O)Nc2cccc(Cl)c2)s1,-0.01% (inactive)

row,SMILES,inhibition
1,COc1ccc(-n2c(C)cc(C(=O)CN3C(=O)NC4(CCc5ccccc54)C3=O)c2C)cc1 (stereo unspecified),2.66% (inactive)
2,CCOc1ccc(OCC(=O)Nc2c3c(nn2C(C)(C)C)CS(=O)(=O)C3)cc1,4.2% (inactive)
3,O=C(CCCC(=O)N1CCN(c2cccc(Cl)c2)CC1)c1ccccc1,-3.4% (inactive)
4,Cc1cnc(NC(=O)c2ccccn2)s1,21% (active)
5,Cc1c(NC(=O)c2c([N+](=O)[O-])cnn2C)c(=O)n(-c2ccccc2)n1C,0.17% (inactive)
6,CC(C)Cn1cnc2c1c(=O)n(CC(=O)NN)c(=O)n2Cc1ccccc1,-0.47% (inactive)
7,CCN1CCN(Cc2nc3c(c(=O)n(C)c(=O)n3C)n2CC(=O)c2ccccc2)CC1,0.91% (inactive)
8,CS(=O)(=O)N1CCN(C(=O)Cc2ccccc2)CC1,-2.11% (inactive)
9,CC(C)Sc1ncnc2c1cnn2-c1ccccc1,-2.09% (inactive)
10,COCCN(C(=O)CCC(=O)Nc1nccs1)C(C(=O)NCCC(C)C)c1ccc(F)cc1 (stereo unspecified),2.45% (inactive)
11,CC1Cn2c(nnc2-c2cccs2)S1 (stereo unspecified),27.3% (active)
12,Oc1cccc(/C=N/Nc2ccc(Cl)nn2)c1O,5.19% (inactive)
13,O=C(NCCCN1CCCC1=O)C(=O)NCC1OCCN1S(=O)(=O)c1ccc(Br)cc1 (stereo unspecified),-3.67% (inactive)
14,Cc1ccc2nc(/C(C#N)=C\c3ccc(OC(=O)c4cccs4)cc3)[nH]c2c1,30.5% (active)
15,O=C(O)c1cc2c(cc1NC(=O)c1c(F)cccc1Cl)OCCCO2,1.02% (inactive)
16,Cc1csc(SCC(=O)Nc2sccc2C#N)n1,17.4% (active)
17,Cc1ccc(C(=O)OC(C)CN2CCOCC2)cc1 (stereo unspecified),-4.23% (inactive)
18,COc1ccc(N2CCN(C(=O)c3ccccc3NC(=O)C3=C(C)OCCS3)CC2)cc1,-2.69% (inactive)
19,COc1cc(C(=O)N2CCN(C)CC2)cc(OC)c1OC,-1.01% (inactive)
20,COc1ccc(-c2nc3cc([N+](=O)[O-])ccc3o2)cc1OC,1.87% (inactive)
21,COc1ccc(C(=O)NCCn2nc(C)cc2C)cc1OC1CCN(C(C)=O)CC1,0.85% (inactive)
22,c1ccc(CN2CCC(N=C3NN=C(c4ccc5c(c4)OCCO5)CS3)CC2)cc1,13.2% (inactive)
23,C/C(=N\NC(=O)c1ccccc1F)c1ccccn1,21.6% (active)
24,Cc1ccc(C)c(OCc2cc(C(=O)N3CCN(c4cnccn4)CC3)no2)c1,-6.08% (inactive)
